Laboratory results as given in PubChem BioAssay (NCI).
About 79,000 compounds went through this panel and 15% of them were active in at least one assay; those are over-represented in the sample as a whole. The source made the active and inactive calls. Rule as the data show it: active = growth inhibition above about 70%; inactive = the rest.

Assay: NCI Yeast Anticancer Drug Screen. Data for the CLN2oe strain (AID 163);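 also: 0% = growth of vehicle-only control cultures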
Conditions: S. cerevisiae CLN2oe strain, at 11.0 µM, stronger effect = higher value
Procedure, shortened: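 Strain altered in cell-cycle control, incubated with compound; growth compared to solvent-treated controls.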

Row | Structure (SMILES) | growth inhibition
1 | CCS(=O)(=O)c1ccc(/C=C/C=N/NC(=S)NCC(C)C)cc1 | -3% (inactive)
2 | CCC(=O)Oc1c(Cl)cc(Cl)c2ccccc12 | -7% (inactive)
3 | COc1cc2c3c(cccc3c1)C(=O)N(CCN(C)C)C2=O | 25% (inactive)
4 | CN(C)c1ccc(C(C#N)=C(C#N)C#N)cc1 | 8% (inactive)
5 | O=C(CCCN1CCC2(CC1)CC(=O)N(N1CCCCCC1)C2=O)c1ccc(F)cc1 | 58% (inactive)
6 | O=C1C2C(C(=O)N1c1ccc(OCc3ccccc3)cc1)C1c3ccccc3C2C2CCCCN21 (stereo not given) | -12% (inactive)
7 | CCN(CC)CCC(=O)c1ccc(Oc2ccc(F)cc2)cc1 | 35% (inactive)
8 | O=Nc1c(NO)ccc2nn(-c3ccccc3)nc12 | 97% (active)
9 | CC(=O)SCCC[Si](C)(C)CCCSC(C)=O | -7% (inactive)
10 | O=C(O)C1CCCCC1c1c2ccc(=O)c(O)c-2oc2c(O)c(O)ccc12 (stereo not given) | 23% (inactive)
11 | Cc1ccc(NN(NC(=O)OC(C)C)C(=O)OC(C)C)cc1 | -5% (inactive)
12 | O=C1c2ccccc2C(=O)c2cc(CBr)ccc21 | 8% (inactive)
13 | Cc1c(C(Cc2ccccc2N(C)C(=O)/C=C\C(=O)O)c2c[nH]c3ccccc23)c2ccccc2n1C (stereo not given) | -9% (inactive)
14 | CC(C)/C(Cl)=N\OC(=O)Nc1ccc(F)cc1 | 15% (inactive)
15 | O=C1OC(=O)C2CCCC3CCCC1C32 (stereo not given) | 95% (active)
16 | CCOC(=O)C(NC(=O)c1ccccc1)(N1CCN(c2cc3c(cc2F)c(=O)c(C(=O)O)cn3C2CC2)CC1)C(F)(F)F (stereo not given) | 2% (inactive)
17 | COc1ccc(NC(=S)N/N=C(\c2ccccc2)c2ccccn2)cc1 | -4% (inactive)
18 | C=CCC1=C(C)C(OC(=O)/C=C/c2ccccc2)CC1=O (stereo not given) | 5% (inactive)
19 | NNc1c(F)c(F)cc(F)c1F | 3% (inactive)
20 | COP(=O)(OC)/C(=C\C1=CN(C(c2ccccc2)(c2ccccc2)c2ccccc2)CN1)NC=O | -8% (inactive)
21 | COC(=O)c1cc(-c2ccc(C)cc2)[nH]c(=O)c1C#N | -1% (inactive)

Same assay, conditions: S. cerevisiae CLN2oe strain, at 33.0 µM, stronger effect = higher value

Row | Structure (SMILES) | growth inhibition
22 | CCOP(=O)(OCC)C(Cc1ccccc1)N=C(c1ccccc1)c1ccccc1 (stereo not given) | 87% (active)
23 | CCc1ncnc2cc(OCC3CO3)c(OC)cc12 (stereo not given) | 30% (inactive)
24 | CCOC(=O)[C@H]1Nc2ccccc2C2c3ccccc3CC21 (stereo not given in full) | 30% (inactive)
25 | O=CNc1ccc2c(c1)C(=O)c1ccccc1-2 | 37% (inactive)
26 | CCOc1ccc2c(c1)c(CC(=O)O)cn2C | 24% (inactive)
27 | OC1CSCCCSCCSCCCSC1 | 17% (inactive)
28 | N#Cc1c(N)[nH]c2ccc(Sc3ccccc3)cc12 | 95% (active)
29 | Cc1ccc(-c2ccc(Nc3c4ccccc4nc4ccccc34)cc2)cn1 | 85% (active)
30 | c1ccc2c(c1)NC(NC1Nc3ccccc3N1)N2 | -7% (inactive)
31 | OC(COc1cccc2ccccc12)CN1CCOCC1 (stereo not given) | 69% (inactive)
32 | CCC/C(Cl)=N\OC(=O)Nc1ccc(Br)cc1 | 98% (active)
33 | COc1ccc(/C=C2\SC(=S)N(/C=C/c3nc4ccccc4[nH]c3=O)C2=O)cc1OC | 59% (inactive)
34 | O=C(NNc1ccnc2cc(Cl)ccc12)/C(=C\c1ccccc1Cl)NC(=O)c1ccccc1 | 76% (active)
35 | CSC1=NNC(SC)=NN1 | 46% (inactive)
36 | Cc1c(C2=C(Br)C(=O)N(C)C2=O)c(=O)n(C)c(=O)n1C | 10% (inactive)
37 | NCCNc1ccc(NCCN)c2c1C(=O)c1c(O)ccc(O)c1C2=O | 82% (active)
38 | Cn1c(=O)c(-c2ccccc2)c(N=[N+]=[N-])c2ccccc21 | 94% (active)
39 | CCCCCCCCCCCCCCCCCCOCC(O)COP(=O)(O)OCC1OC(n2cc(F)c(=O)[nH]c2=O)CC1O (stereo not given) | 96% (active)
40 | CCS(=O)(=O)c1ccc(/C=C/C=N/NC(=S)NCC(C)C)cc1 | 1% (inactive)
41 | CCC(=O)Oc1c(Cl)cc(Cl)c2ccccc12 | -6% (inactive)

Row | Structure (SMILES) | growth inhibition
42 | COc1cc2c3c(cccc3c1)C(=O)N(CCN(C)C)C2=O | 34% (inactive)
43 | CN(C)c1ccc(C(C#N)=C(C#N)C#N)cc1 | 8% (inactive)
44 | O=C(CCCN1CCC2(CC1)CC(=O)N(N1CCCCCC1)C2=O)c1ccc(F)cc1 | 71% (active)
45 | O=C1C2C(C(=O)N1c1ccc(OCc3ccccc3)cc1)C1c3ccccc3C2C2CCCCN21 (stereo not given) | -12% (inactive)
46 | CCN(CC)CCC(=O)c1ccc(Oc2ccc(F)cc2)cc1 | 54% (inactive)
47 | O=Nc1c(NO)ccc2nn(-c3ccccc3)nc12 | 98% (active)
48 | CC(=O)SCCC[Si](C)(C)CCCSC(C)=O | 13% (inactive)
49 | O=C(O)C1CCCCC1c1c2ccc(=O)c(O)c-2oc2c(O)c(O)ccc12 (stereo not given) | 67% (inactive)
50 | Cc1ccc(NN(NC(=O)OC(C)C)C(=O)OC(C)C)cc1 | 1% (inactive)
51 | O=C1c2ccccc2C(=O)c2cc(CBr)ccc21 | 28% (inactive)
52 | Cc1c(C(Cc2ccccc2N(C)C(=O)/C=C\C(=O)O)c2c[nH]c3ccccc23)c2ccccc2n1C (stereo not given) | -4% (inactive)
53 | CC(C)/C(Cl)=N\OC(=O)Nc1ccc(F)cc1 | 14% (inactive)
54 | O=C1OC(=O)C2CCCC3CCCC1C32 (stereo not given) | 97% (active)
55 | CCOC(=O)C(NC(=O)c1ccccc1)(N1CCN(c2cc3c(cc2F)c(=O)c(C(=O)O)cn3C2CC2)CC1)C(F)(F)F (stereo not given) | 6% (inactive)
56 | COc1ccc(NC(=S)N/N=C(\c2ccccc2)c2ccccn2)cc1 | 55% (inactive)
57 | C=CCC1=C(C)C(OC(=O)/C=C/c2ccccc2)CC1=O (stereo not given) | 15% (inactive)
58 | NNc1c(F)c(F)cc(F)c1F | 18% (inactive)
59 | COP(=O)(OC)/C(=C\C1=CN(C(c2ccccc2)(c2ccccc2)c2ccccc2)CN1)NC=O | 25% (inactive)
60 | COC(=O)c1cc(-c2ccc(C)cc2)[nH]c(=O)c1C#N | 3% (inactive)
